Counter-ions that a name gives are not always drawn. ± gives the standard deviation of the averaged measurements.

The test has as its system K562. Briefly: relative cell viability (ATPlite) vs untreated control, with imatinib (fraction); higher = less toxic. The conditions noted are these: 1 µM; 72 h; imatinib 0.125 µM. A general note: In ATP-based viability assays light output follows the ATP content of the culture.
Compound `O=C(Nc1cc(Cl)cc2c1[nH]c1cnccc12)c1cccnc1` [IKK Inhibitor X] yielded a relative cell viability of 0.804 ± 0.023. Compound `Cc1cc(C=C2C(=O)C=CC2=O)cc(C)c1O` showed a relative cell viability of 0.595 ± 0.12.

For the compound `COc1cc2ncnc(Nc3ccc(Cl)cc3Cl)c2cc1OC` [Ste11 MAPKKK Activation Inhibitor], the relative cell viability was found to be 0.71 ± 0.076. Compound `Nc1nccc(-c2c(-c3ccc(F)cc3)ncn2C2CCNCC2)n1` yielded a relative cell viability of 0.662 ± 0.046. On to `O=C(Nc1cccc(Nc2nccc(Nc3cccc(C(F)(F)F)c3)n2)c1)C1CC1` [Aurora Kinase Inhibitor III], for which the relative cell viability came out at 0.755 ± 0.05. The value for `Cn1c(O)c(-c2[nH]c3ccccc3c2N=O)c2ccc(Br)cc21` [GSK-3 Inhibitor IX, Control, MeBIO] was 0.8454 ± 0.0073; that for `N#Cc1c(NC(=O)c2cccc3ccccc23)sc2c1CCCC2` [JNK Inhibitor IX] was 0.101 ± 0.04; that for `Cc1cc2ncc(-c3ccccc3)nc2cc1C` was 0.719 ± 0.05. `Cc1ccc(S(=O)(=O)/C=C/C#N)cc1` gave a relative cell viability of 0.697 ± 0.14. The compound `COc1cc2ncnc(Nc3cccc(O)c3)c2cc1OC` [WHI-P180, Hydrochloride] showed a relative cell viability of 0.366 ± 0.045.

The compound `O=c1cc(N2CCOCC2)oc2c1ccc1ccccc12` [DNA-PK Inhibitor II] yielded a relative cell viability of 0.754 ± 0.023.

On to `COc1ccc2nc3n[nH]c(C)c3c(NCCOCCO)c2c1`, for which the relative cell viability turned out to be 0.843 ± 0.066.

The compound `c1ccc(-c2cnc(Nc3ccc(OCCN4CCCC4)cc3)s2)cc1` [Flt-3 Inhibitor III] came in with a relative cell viability of 0.797 ± 0.031. Then `CC[C@@H](CO)Nc1nc(NCc2ccc(-c3ccccn3)cc2)c2ncn(C(C)C)c2n1` [CR8, (S)-Isomer], with 0.0705 ± 0.018; and `O=C1NC(=O)c2c1c1c3ccccc3[nH]c1n1cncc21` [Isogranulatimide], with 0.773 ± 0.049.

Values taken from the supplement of paper PMC4100887.
